Reference: PubChem BioAssay AID1690 (NMMLSC, 2009)
Results with a measured potency or affinity are listed apart. Activity calls are given as the source filed them.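 Rule for the calls: active = combined score above 51, weighing potency under 20 µM and fitted curve span over 20%; inactive = the rest.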

molecular target: Broad substrate specificity ATP-binding cassette transporter ABCG2 (Homo sapiens) (UniProt Q9UNQ0); assay: blockers of JC-1 export by ABCG2 – Ig-MXP3 cells, flow cytometry, dose response (AID 1690); conditions: JC-1 efflux; series mostly up to 33.3 µM
Sequence (Q9UNQ0 whole entry, looked up): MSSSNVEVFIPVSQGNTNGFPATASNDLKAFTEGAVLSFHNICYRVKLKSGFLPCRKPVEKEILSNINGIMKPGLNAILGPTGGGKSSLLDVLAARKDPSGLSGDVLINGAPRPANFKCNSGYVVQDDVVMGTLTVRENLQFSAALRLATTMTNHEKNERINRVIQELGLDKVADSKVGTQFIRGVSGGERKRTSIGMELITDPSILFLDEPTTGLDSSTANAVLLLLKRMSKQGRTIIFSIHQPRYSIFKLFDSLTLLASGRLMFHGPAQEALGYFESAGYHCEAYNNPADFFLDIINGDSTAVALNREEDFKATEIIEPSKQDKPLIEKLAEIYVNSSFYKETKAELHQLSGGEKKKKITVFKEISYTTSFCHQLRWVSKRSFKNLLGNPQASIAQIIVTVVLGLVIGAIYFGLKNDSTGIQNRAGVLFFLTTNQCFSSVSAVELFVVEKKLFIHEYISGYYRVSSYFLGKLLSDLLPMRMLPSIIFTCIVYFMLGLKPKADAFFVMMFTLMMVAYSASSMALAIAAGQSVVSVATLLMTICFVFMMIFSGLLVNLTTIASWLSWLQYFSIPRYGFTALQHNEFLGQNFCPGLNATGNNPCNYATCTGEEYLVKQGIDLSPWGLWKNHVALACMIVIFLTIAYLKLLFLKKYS

outcome, inactive:
N#CC(C#N)=C1C=C2C=C(N3CCCCCC3)CCC2CC1 (stereo unspecified)
CN(C)c1ccc(/C=C2\SC(=S)N(Nc3ncc(C(F)(F)F)cc3Cl)C2=O)cc1
COc1ccc(/C=N/NC(=O)c2cccnc2)cc1CN1CCN(c2ccc(F)cc2)CC1
CCCCn1c(O)c(N=Nc2ccccn2)c2ccccc21
CCN1/C(=C\C=C\c2oc3ccc4ccccc4c3[n+]2CC)Oc2ccc3ccccc3c21
Cc1nc2cc(-c3cccc(F)c3)nn2c(N2CCN(C(=O)c3ccco3)CC2)c1C
N#CC(C#N)=C1C=C2C=C(N3CCOCC3)CCC2CC1 (stereo unspecified)
COc1ccc(CCNC(=O)COC(=O)/C=C/c2ccc(OC)c(OC)c2)cc1
CCN(CC)C1=CC2=CC(=C(C#N)C#N)CCC2CC1 (stereo unspecified)
CC(=O)Nc1ccc(Nc2ccc(S(=O)(=O)C(F)(F)F)cc2[N+](=O)[O-])cc1
CCCCN1/C(=C/c2ccc3ccccc3[n+]2CC)Sc2ccccc21
CN1CCN(C2=CC3=CC(=C(C#N)C#N)CCC3CC2)CC1 (stereo unspecified)
COC(=O)c1cc(NC(=O)c2ccccc2)c(=O)oc1/C=C/Nc1ccc(Oc2ccccc2)cc1
CCOC(=O)c1sc2cc([N+](=O)[O-])cc(SCC(C)C)c2c1N
COc1ccccc1Nc1nc2nonc2nc1N1CCCCC1C (stereo unspecified)
CNc1nc2cc([N+](=O)[O-])c([N+](=O)[O-])cc2nc1NC
